Experimental data reported in PubChem BioAssay (Tox21).
Results filed as inconclusive are left out. Entries that show only a call come without a potency. Values without a mark were called inactive. The source made the active and inactive calls. The call rests on the fitted dose curve. Peptide text beside a SMILES is read from it.

What follows are compounds tested against D(2) dopamine receptor (Homo sapiens) (UniProt P14416) (assay: Dopamine D2 receptor (DRD2) small molecule agonists, cell-based qHTS assay (AID 1963594; further: nearly all actives have a fitted effect of over 35% in size)). Details: HEK293-DRD2 cAMP HTRF, agonist mode, 30 min; series mostly up to 92.4 µM.
Sequence of D(2) dopamine receptor (Homo sapiens) (P14416 whole entry, looked up): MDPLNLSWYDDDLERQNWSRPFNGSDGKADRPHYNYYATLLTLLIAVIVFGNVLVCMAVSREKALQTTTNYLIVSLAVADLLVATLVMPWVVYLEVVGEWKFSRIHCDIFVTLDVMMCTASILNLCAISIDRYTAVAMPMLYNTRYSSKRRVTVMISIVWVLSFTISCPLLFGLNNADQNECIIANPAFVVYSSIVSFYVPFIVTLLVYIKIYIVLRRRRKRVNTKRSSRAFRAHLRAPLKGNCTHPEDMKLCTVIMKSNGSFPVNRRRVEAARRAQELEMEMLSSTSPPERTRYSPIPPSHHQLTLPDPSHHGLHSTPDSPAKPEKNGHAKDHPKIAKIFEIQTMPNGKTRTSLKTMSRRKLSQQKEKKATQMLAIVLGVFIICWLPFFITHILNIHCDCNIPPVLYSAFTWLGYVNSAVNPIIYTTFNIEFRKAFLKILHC
Text: National Center for Advancing Translational Sciences [NCATS]
Division of Preclinical Innovation [DPI]
U.S. Environmental Protection Agency [EPA]
National Institutes of Environmental Health Sciences [NIEHS]
National Toxicology Program [NTP]
U.S. Food and Drug Administration [FDA]
DRD2 is the D2 subtype of the dopamine receptor, which is coupled to Gi subtype of G protein-coupled receptor. This G protein-coupled receptor inhibits adenylyl cyclase activity. The DRD2-HEK293 cell line stably expressing D2 dopamine receptor can be used for screening agonists and antagonists of interactions between D2 and its ligands. The Hek293-DRD2 cAMP assay is based on HTRF technology. It measures changes of cAMP accumulation in response to Gi coupled GPCR activation or inhibition.
Tox21 Assay Protocol Summary:
DRD2-Hek293 cells were dispensed at 600 cells/3uL/well in 1536-well white plates using a Multidrop Dispenser. After the assay plates were incubated at a 37 C/5% CO2 incubator for 24 h, 1 uL of Ro20-1724 at final concentration of 0.1 mM was transferred to the assay plate by a Flying Reagent Dispenser. Following Ro20-1724 addition, 23 nL of compound dissolved in DMSO, positive controls or DMSO only was added to the assay plates via Wako pintool station. The assay plates were incubated at room temperature for 10 min. Next, 1 uL of NKH477 at 200nM was added into the plates. After the assay plates were incubated at room temperature for an additional 30 min, 2.5 ul/well of cAMP-d2 and 2.5 ul/well of anti-cAMP-cryptate were added respectively into the assay plates using a Flying Reagent Dispenser. The plates were incubated at room temperature for 1 h. The fluorescence intensity in the plates was measured at 340 nm excitation and 665 & 620 nm emission by an Envision plate reader.
In the case of `FC(F)(F)c1ccc(Cl)cc1Cl`, the Potency is reported as “inactive”. In the case of `O=C1CCCc2c(O)cccc21`, the Potency is reported as “inactive”. `CCN(CC)CCOC(=O)C(c1ccccc1)c1ccccc1` was tested, and the Potency was “inactive”. For `COc1ccc(OC(=O)N(CC(=O)O)Cc2ccc(OCCc3nc(-c4ccccc4)oc3C)cc2)cc1`, the Potency was “inactive”. In the case of `COc1cc2c(cc1OC)C(=O)CC2`, the Potency is reported as “inactive”. With `C=CC1CC2C=CC1C2` (stereo not given) the Potency was “inactive”. `C/C=C(\C)C(=O)OCCc1ccccc1` was tested, and the Potency was “inactive”. `CC1(C)CC(O)CC(C)(C)N1` was tested, and the Potency was “inactive”. With `Cc1ccc(NC(N)=O)cc1` the Potency was “inactive”. Work on `S=C(SSSSSSC(=S)N1CCCCC1)N1CCCCC1` yielded an activation of -0.326% [at 19 µM]. Work on `COc1cc2nc(N3CCN(C(=O)c4ccco4)CC3)nc(N)c2cc1OC` yielded an activation of 10.2% [at 19 µM]. For `CCCCCCc1ccc(N)cc1`, the Potency was “inactive”. For `CCn1nc(Cc2ccccc2)cc1C1CCN(C[C@H]2C[C@H](N(C)[C@@H](C(=O)O)C(C)C)C[C@@H]2c2cccc(F)c2)CC1`, the Potency was “inactive”. In the case of `CC/C=C\CCOC(=O)c1ccccc1`, the Potency is reported as “inactive”. In the case of `O=C(Oc1ccccc1C(=O)O)c1ccccc1O`, the Potency is reported as “inactive”. `N=C(N)c1ccc(OCCCOc2ccc(C(=N)N)cc2)cc1` was tested, and the Potency was “inactive”. `BrC/C=C/CBr` showed an activation of -0.205% [at 19 µM]. In the case of `C=CC(=O)OCC(O)COc1ccccc1` (stereo not given), the Potency is reported as “inactive”. `O=C1c2ccccc2C(=O)N1CCl` was tested, and the Potency was “inactive”. For `CCCCCCCCC(C)=O`, the Potency was “inactive”. In the case of `c1ccc(-c2nn[nH]n2)cc1`, the Potency is reported as “inactive”. With `C[Si](NC1CCCCC1)(NC1CCCCC1)NC1CCCCC1` the Potency was “inactive”. In the case of `CCC(CC)(CC(=O)Nc1cccc(/C=C/c2nc(C3CCC3)cs2)c1)C(=O)O`, the Potency is reported as “inactive”. With `CCn1cc(C(=O)O)c(=O)c2cc(F)c(N3CCN(C)CC3)cc21` the activation was 19.5% [at 19 µM]. `CCOC(=O)C(=O)CCCCCCl` was tested, and the Potency was “inactive”. In the case of `N#C/C(=C1\SCC(c2ccccc2Cl)S1)n1ccnc1` (stereo not given), the Potency is reported as “inactive”. In the case of `CCCCCCCCCCCCCCCCCO`, the activation is reported as 0.198% [at 19 µM]. In the case of `CCC(C)(CCC(C)C)C(=O)[O][Sn]([CH3])([CH3])[O]C(=O)C(C)(CC)CCC(C)C` (stereo not given), the Potency is reported as “inactive”. For `CC1(C)OC(=O)Nc2ccc(Br)cc21`, the Potency was “inactive”. With `CC(C)(C)OC(=O)c1ccccc1C(=O)O` the Potency was “inactive”. In the case of `CC[C@@H](CO)NCCN[C@@H](CC)CO`, the Potency is reported as “inactive”. For `Cc1cn[nH]c1`, the Potency was “inactive”. For `Cc1nccn1CC1CCc2c(c3ccccc3n2C)C1=O` (stereo not given), the Potency was “inactive”. With `NCC[C@H](O)C(=O)N[C@@H]1C[C@H](N)[C@@H](O[C@H]2O[C@H](CN)[C@@H](O)[C@H](O)[C@H]2O)[C@H](O)[C@H]1O[C@H]1O[C@H](CO)[C@@H](O)[C@H](N)[C@H]1O` the activation was -17.8% [at 0.349 µM]. `OC(CCCN1CCCCC1)(c1ccccc1)c1ccccc1` was tested, and the Potency was “inactive”. For `CC(=O)N[C@@H](CO)C(=O)N[C@@H](CC(=O)O)C(=O)N[C@@H](CCCCN)C(=O)N1CCC[C@H]1C(=O)O` (Ac-SDKP-OH), the Potency was “inactive”. For `CCCCCOc1ccc(C2SC(=O)NC2=O)cc1OCC` (stereo not given), the Potency was “inactive”. `CO[Si](OC)(OC)OC` was tested, and the Potency was “inactive”. `O=CC(=O)c1ccccc1` was tested, and the Potency was “inactive”. `CCCCC(CC)COC(=O)COc1ccc(Cl)cc1Cl` (stereo not given) was tested, and the Potency was “inactive”.
